Compounds without any hit were thinned out: in the full panel of roughly 79,000, 15% have a hit. Active and inactive are the calls of the source. Rule as the data show it: active = growth inhibition above about 70%; inactive = the rest.
Experiments:
[1] = NCI Yeast Anticancer Drug Screen. Data for the rad52 strain (AID 147);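 also: 0% = growth of vehicle-treated control cultures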; conditions: S. cerevisiae rad52 mutant growth inhibition, active compounds read high
Outline: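 DNA repair-defective yeast; compound exposure; growth scored against vehicle controls.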

[2] = NCI Yeast Anticancer Drug Screen. Data for the wt1 strain (AID 149);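 also: 0% = growth of vehicle-treated wt1 cultures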; conditions: S. cerevisiae wt1 strain (SPY 50644) growth inhibition, active compounds read high
Outline: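 Growth inhibition read against vehicle controls after compound exposure of the wt1 yeast strain.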

[3] = NCI Yeast Anticancer Drug Screen. Data for the rad50EPP+ strain (AID 151);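 also: 0% = growth of vehicle-treated control cultures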; conditions: S. cerevisiae rad50 mutant strain, active compounds read high
Outline: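 rad50EPP+ yeast treated with test compounds. Readout: growth vs vehicle control.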

[4] = NCI Yeast Anticancer Drug Screen. Data for the rad50 strain (AID 155);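 also: 0% = growth of vehicle-only cultures of the same strain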; conditions: S. cerevisiae rad50 strain growth inhibition, active compounds read high
Outline: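 Readout: growth inhibition relative to vehicle-treated cultures. Compound exposure was carried out in a genetically defined yeast strain deficient in DNA damage repair.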

[5] = NCI Yeast Anticancer Drug Screen. Data for the mec2-1 strain (AID 157); conditions: S. cerevisiae mec2-1 strain, active compounds read high
Outline: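 Growth inhibition is read against vehicle-treated controls after compound exposure of the mec2-1 yeast strain, which is defective in DNA damage repair or cell cycle control.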

[6] = NCI Yeast Anticancer Drug Screen. Data for the rad14 strain (AID 159);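 also: 0% = growth of vehicle-treated control cultures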; conditions: S. cerevisiae rad14 strain growth inhibition, active compounds read high
Outline: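 Growth inhibition vs vehicle controls; genetically altered yeast strain (DNA damage repair defect) treated with test compounds.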

[7] = NCI Yeast Anticancer Drug Screen. Data for the sgs1 mgt1 strain (AID 161);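 also: 0% = growth of cultures given vehicle only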; conditions: S. cerevisiae sgs1 mgt1 strain, active compounds read high
Outline: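 Growth of a repair-deficient yeast mutant was monitored after compound treatment and expressed as inhibition relative to vehicle-treated cultures.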

[8] = NCI Yeast Anticancer Drug Screen. Data for the cln2 rad14 strain (AID 165);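 also: 0% = growth equal to vehicle treated cultures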; conditions: S. cerevisiae cln2 rad14 strain, active compounds read high
Outline: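 Growth inhibition, relative to vehicle-treated controls, is the read-out. The test organism is a yeast strain with defined genetic alterations, cln2 rad14.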

[9] = NCI Yeast Anticancer Drug Screen. Data for the wt2 strain (AID 169);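 also: 0% = growth of vehicle-treated yeast cultures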; conditions: S. cerevisiae wt2 strain growth inhibition, active compounds read high
Outline: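 Compound exposure of yeast; growth compared with vehicle controls; inhibition reported.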

[10] = NCI Yeast Anticancer Drug Screen. Data for the mlh1 strain (AID 171);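 also: 0% = growth of vehicle-treated control cultures of the same strain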; conditions: S. cerevisiae mlh1 strain growth inhibition, active compounds read high
Outline: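 Compounds are applied to a genetically altered yeast strain, and its growth is compared with that of vehicle-treated cultures to give percent inhibition.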

[11] = NCI Yeast Anticancer Drug Screen. Data for the sgs1 strain (AID 173);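 also: 0% = growth of vehicle-only control cultures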; conditions: S. cerevisiae sgs1 mutant, active compounds read high
Outline: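 Compounds applied to genetically altered yeast; growth compared with vehicle-treated cultures to give % inhibition.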

[12] = NCI Yeast Anticancer Drug Screen. Data for the mlh1 rad18 strain (AID 175); conditions: S. cerevisiae mlh1 rad18 strain growth inhibition, active compounds read high
Outline: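 Cells of a genetically altered yeast strain, deficient in DNA damage repair, were treated with compound. Their growth was then compared with that of vehicle-treated cultures to give inhibition.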

[13] = NCI Yeast Anticancer Drug Screen. Data for the rad18 strain (AID 177); conditions: S. cerevisiae rad18 mutant growth inhibition, active compounds read high
Outline: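 Compounds are applied to a repair-deficient yeast strain, and growth is compared with that of vehicle-treated cultures to give percent inhibition.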

[14] = NCI Yeast Anticancer Drug Screen. Data for the mgt1 strain (AID 153); conditions: S. cerevisiae mgt1 mutant growth inhibition, active compounds read high
Outline: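 Growth inhibition relative to vehicle controls was scored for the mgt1 yeast strain after compound exposure.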

[15] = NCI Yeast Anticancer Drug Screen. Data for the CLN2oe strain (AID 163);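 also: 0% = growth of vehicle-only control cultures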; conditions: S. cerevisiae CLN2oe strain, active compounds read high
Outline: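 Compound-treated yeast; growth vs vehicle ctrl = % inhibition. Genetically altered strain (cell-cycle control).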

[16] = NCI Yeast Anticancer Drug Screen. Data for the bub3 strain (AID 167); conditions: S. cerevisiae bub3 mutant strain, active compounds read high
Outline: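 Readout: yeast growth inhibition, expressed relative to vehicle-only wells. The test organism is a mutant strain from a panel with lesions in DNA repair or checkpoint genes.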

[17] = at 5.0 µM (retest, dose inferred, filed as 0.5)
[18] = at 50.0 µM (retest, dose inferred, filed as 5.0)

Measured: growth inhibition

COc1cc([C@@H]2c3cc4c(cc3[C@@H](NC(=O)NO)[C@H]3COC(=O)[C@H]23)OCO4)cc(OC)c1O
inactive: [1]; at 1.2 µM -2% | [1]; at 3.7 µM 2% | [1]; at 11.0 µM 10% | [1]; at 33.0 µM 48% | [2]; at 1.2 µM -3% | [2]; at 3.7 µM -2% | [2]; at 11.0 µM 1% | [2]; at 33.0 µM -1% | [2]; at 100.0 µM 4% | [3]; at 1.2 µM -2% | [3]; at 3.7 µM 0% | [3]; at 11.0 µM 2% | [3]; at 33.0 µM 2% | [3]; at 100.0 µM 9% | [4]; at 1.2 µM 0% | [4]; at 3.7 µM 1% | [4]; [17] 13% | [4]; at 11.0 µM 10% | [4]; at 33.0 µM 47% | [5]; at 1.2 µM -1% | [5]; at 3.7 µM 1% | [5]; [17] 7% | [5]; at 11.0 µM 0% | [5]; at 33.0 µM 1% | [5]; [18] -13% | [5]; at 50.0 µM -12.1% | [5]; at 100.0 µM 17% | [6]; at 1.2 µM -4% | [6]; at 3.7 µM -4% | [6]; at 11.0 µM -6% | [6]; at 33.0 µM -2% | [6]; at 100.0 µM 8% | [7]; [17] -2% | [7]; [18] 2% | [7]; at 50.0 µM -3.9% | [8]; [17] 6% | [8]; [18] 9% | [8]; at 50.0 µM 1.4% | [9]; at 1.2 µM 0% | [9]; at 3.7 µM 0% | [9]; at 11.0 µM 3% | [9]; at 33.0 µM 2% | [9]; at 100.0 µM 5% | [10]; at 1.2 µM 0% | [10]; at 3.7 µM -2% | [10]; at 11.0 µM 1% | [10]; at 33.0 µM 2% | [10]; at 100.0 µM 7% | [11]; at 1.2 µM -1% | [11]; at 3.7 µM 1% | [11]; at 11.0 µM 3% | [11]; at 33.0 µM 3% | [11]; at 100.0 µM 12% | [12]; [17] 5% | [12]; [18] -14% | [12]; at 50.0 µM 12.7% | [13]; at 1.2 µM -2% | [13]; at 3.7 µM -1% | [13]; at 11.0 µM 17% | [13]; at 33.0 µM -1% | [13]; at 100.0 µM 8%
active: [1]; at 100.0 µM 88% | [4]; [18] 79% | [4]; at 50.0 µM 71.5% | [4]; at 100.0 µM 86%

CN(C)CCCn1c2c3ccccc3ccc2c2oc(=O)c3ccccc3c21
inactive: [1]; at 1.2 µM 3% | [1]; at 3.7 µM 33% | [2]; at 1.2 µM -10% | [2]; at 3.7 µM -7% | [2]; at 11.0 µM 26% | [3]; at 1.2 µM 13% | [3]; at 3.7 µM 58% | [14]; at 1.2 µM 13% | [14]; at 3.7 µM 33% | [14]; at 11.0 µM 53% | [4]; at 1.2 µM 0% | [4]; at 3.7 µM 45% | [4]; [17] 22% | [5]; at 1.2 µM 0% | [5]; at 3.7 µM 28% | [5]; [17] 21% | [5]; at 11.0 µM 48% | [7]; [17] -9% | [15]; at 1.2 µM 3% | [15]; at 3.7 µM 14% | [15]; at 11.0 µM 44% | [8]; [17] -17% | [16]; at 1.2 µM 20% | [16]; at 3.7 µM 11% | [16]; [17] 12% | [16]; at 11.0 µM 23% | [10]; at 1.2 µM 22% | [10]; at 3.7 µM 30% | [10]; at 11.0 µM 53% | [11]; at 1.2 µM 0% | [11]; at 3.7 µM -2% | [11]; at 11.0 µM 34% | [12]; [17] -1% | [13]; at 1.2 µM -10% | [13]; at 3.7 µM -2% | [13]; at 11.0 µM 47%
active: [1]; at 11.0 µM 86% | [1]; at 33.0 µM 97% | [1]; at 100.0 µM 98% | [2]; at 33.0 µM 84% | [2]; at 100.0 µM 97% | [3]; at 11.0 µM 95% | [3]; at 33.0 µM 98% | [3]; at 100.0 µM 98% | [14]; at 33.0 µM 92% | [14]; at 100.0 µM 98% | [4]; at 11.0 µM 91% | [4]; at 33.0 µM 97% | [4]; [18] 98% | [4]; at 50.0 µM 99% | [4]; at 100.0 µM 98% | [5]; at 33.0 µM 88% | [5]; [18] 98% | [5]; at 50.0 µM 98.8% | [5]; at 100.0 µM 96% | [7]; [18] 75% | [7]; at 50.0 µM 98.7% | [15]; at 33.0 µM 86% | [15]; at 100.0 µM 97% | [8]; [18] 97% | [8]; at 50.0 µM 98.4% | [16]; at 33.0 µM 87% | [16]; [18] 98% | [16]; at 50.0 µM 99.2% | [16]; at 100.0 µM 98% | [10]; at 33.0 µM 90% | [10]; at 100.0 µM 98% | [11]; at 33.0 µM 85% | [11]; at 100.0 µM 96% | [12]; [18] 98% | [12]; at 50.0 µM 99.2% | [13]; at 33.0 µM 93% | [13]; at 100.0 µM 98%

From PubChem BioAssay (NCI)
